Reference: article PMC7862700, “An all-to-all approach to the identification of sequence-specific readers for epigenetic DNA modifications on cytosine”

How the values were obtained:
Assay in all cases: DAPPL (digital affinity profiling via proximity ligation, sequencing); 10 mM Tris-HCl pH 7.5, 50 mM NaCl, 1 mM DTT, 4% glycerol, room temperature, 30 min; GST-TFs on glutathione beads, 16-mer random dsDNA library, 0.1% formaldehyde crosslink after washing; high values mean tight binding
Settings in all cases: protein: recombinant; tags: N-terminal GST; dsDNA, one strand shown
FLI1 = molecular target: T1, FLI1 (Homo sapiens, UniProt Q01543 1-452)
T1 sequence: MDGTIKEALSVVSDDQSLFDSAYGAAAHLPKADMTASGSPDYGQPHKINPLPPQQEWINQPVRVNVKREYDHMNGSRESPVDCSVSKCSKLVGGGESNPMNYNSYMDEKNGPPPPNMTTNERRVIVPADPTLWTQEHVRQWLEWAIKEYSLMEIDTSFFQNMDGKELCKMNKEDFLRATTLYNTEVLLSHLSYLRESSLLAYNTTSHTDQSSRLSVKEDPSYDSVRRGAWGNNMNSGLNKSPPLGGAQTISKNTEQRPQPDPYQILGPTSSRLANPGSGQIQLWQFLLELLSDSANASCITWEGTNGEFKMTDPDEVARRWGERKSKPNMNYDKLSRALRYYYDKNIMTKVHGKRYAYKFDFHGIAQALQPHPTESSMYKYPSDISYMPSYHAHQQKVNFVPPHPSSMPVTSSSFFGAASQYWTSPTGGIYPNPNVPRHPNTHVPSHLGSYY
Summary of the method: (§1)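 Yeast served to express human transcription factors as GST fusions, which were then captured on glutathione beads and labelled with DNA barcodes. Pooled with a tag-only sample, they were incubated with 200 nmole of a 16-mer random double-stranded DNA library for 30 min at room temperature in Tris/NaCl/DTT/glycerol buffer, washed, crosslinked with 0.1% formaldehyde, ligated by proximity, amplified by PCR and sequenced. Dividing each hexamer's read frequency for a factor by its frequency for the tag-only sample gives the binding signal.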

ELK1 = molecular target: T2, ELK1 (Homo sapiens, UniProt P19419 1-428)
T2 sequence: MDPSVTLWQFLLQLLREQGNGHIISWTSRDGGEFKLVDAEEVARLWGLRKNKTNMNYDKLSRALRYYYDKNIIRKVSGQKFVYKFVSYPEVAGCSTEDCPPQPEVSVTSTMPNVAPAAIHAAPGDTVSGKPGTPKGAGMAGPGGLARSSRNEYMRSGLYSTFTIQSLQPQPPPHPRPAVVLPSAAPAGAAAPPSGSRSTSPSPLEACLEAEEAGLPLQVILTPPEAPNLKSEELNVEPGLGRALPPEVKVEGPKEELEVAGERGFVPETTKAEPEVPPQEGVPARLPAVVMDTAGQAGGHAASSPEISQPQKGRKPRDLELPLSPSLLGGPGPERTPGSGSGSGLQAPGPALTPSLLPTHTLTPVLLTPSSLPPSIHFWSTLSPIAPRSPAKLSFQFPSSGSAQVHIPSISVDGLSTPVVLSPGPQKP
Summary of the method: as §1

GABPA = molecular target: T3, GABPA (Homo sapiens, UniProt Q06546 1-454)
T3 sequence: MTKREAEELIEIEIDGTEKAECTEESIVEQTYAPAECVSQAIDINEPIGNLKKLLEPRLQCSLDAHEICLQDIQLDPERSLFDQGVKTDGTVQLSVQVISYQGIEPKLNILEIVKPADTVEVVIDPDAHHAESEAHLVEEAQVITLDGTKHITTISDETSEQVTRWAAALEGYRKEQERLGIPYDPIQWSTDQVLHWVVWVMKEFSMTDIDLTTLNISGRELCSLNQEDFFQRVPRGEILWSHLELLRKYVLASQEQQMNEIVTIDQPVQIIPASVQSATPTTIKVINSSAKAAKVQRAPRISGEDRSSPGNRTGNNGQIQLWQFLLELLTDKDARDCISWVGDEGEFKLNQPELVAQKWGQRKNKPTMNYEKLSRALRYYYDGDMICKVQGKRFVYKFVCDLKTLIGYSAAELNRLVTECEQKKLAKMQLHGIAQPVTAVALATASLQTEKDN
Summary of the method: as §1

ERG = molecular target: T4, ERG (Homo sapiens, UniProt P11308 1-479)
T4 sequence: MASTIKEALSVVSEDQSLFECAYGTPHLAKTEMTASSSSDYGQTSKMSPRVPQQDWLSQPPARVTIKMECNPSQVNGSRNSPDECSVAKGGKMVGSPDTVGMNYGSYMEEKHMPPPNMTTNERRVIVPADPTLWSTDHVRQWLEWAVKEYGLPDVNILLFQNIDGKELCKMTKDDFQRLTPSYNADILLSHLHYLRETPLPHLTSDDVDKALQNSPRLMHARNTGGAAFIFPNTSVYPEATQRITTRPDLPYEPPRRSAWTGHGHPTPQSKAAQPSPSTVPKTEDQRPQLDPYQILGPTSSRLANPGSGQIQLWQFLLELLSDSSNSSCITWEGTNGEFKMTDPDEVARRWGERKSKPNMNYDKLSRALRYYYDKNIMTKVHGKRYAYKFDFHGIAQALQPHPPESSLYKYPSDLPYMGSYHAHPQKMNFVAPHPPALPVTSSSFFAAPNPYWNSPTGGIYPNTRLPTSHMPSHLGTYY
Summary of the method: as §1

ELF1 = ELF1 (Homo sapiens, UniProt P32519 1-619)
Summary of the method: as §1

EHF = molecular target: T5, EHF (Homo sapiens, UniProt Q9NZC4 1-300)
T5 sequence: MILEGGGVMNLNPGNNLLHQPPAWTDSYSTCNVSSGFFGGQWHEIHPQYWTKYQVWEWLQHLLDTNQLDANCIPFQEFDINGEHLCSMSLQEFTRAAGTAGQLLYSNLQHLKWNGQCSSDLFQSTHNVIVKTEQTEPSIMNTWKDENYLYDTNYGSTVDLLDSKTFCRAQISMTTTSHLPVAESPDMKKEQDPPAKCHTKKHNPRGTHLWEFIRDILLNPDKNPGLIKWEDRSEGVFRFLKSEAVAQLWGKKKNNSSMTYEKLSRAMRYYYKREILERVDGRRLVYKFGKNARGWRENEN
Summary of the method: as §1

SPI1 = SPI1 (Homo sapiens, UniProt P17947 1-270)
Summary of the method: as §1

SPIB = SPIB (Homo sapiens, UniProt Q01892 1-262)
Summary of the method: as §1

ELK3 = molecular target: T6, ELK3 (Homo sapiens, UniProt P41970 1-407)
T6 sequence: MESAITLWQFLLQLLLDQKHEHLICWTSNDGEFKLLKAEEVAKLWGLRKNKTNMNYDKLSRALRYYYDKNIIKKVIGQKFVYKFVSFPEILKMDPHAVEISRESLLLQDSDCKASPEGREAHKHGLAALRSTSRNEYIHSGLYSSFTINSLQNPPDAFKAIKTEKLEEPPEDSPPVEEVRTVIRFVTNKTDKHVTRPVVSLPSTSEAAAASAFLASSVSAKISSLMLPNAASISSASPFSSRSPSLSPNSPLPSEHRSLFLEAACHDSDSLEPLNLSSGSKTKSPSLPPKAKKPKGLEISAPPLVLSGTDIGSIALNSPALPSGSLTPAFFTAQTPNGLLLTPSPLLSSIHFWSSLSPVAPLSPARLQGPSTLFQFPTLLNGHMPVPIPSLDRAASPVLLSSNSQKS
Summary of the method: as §1

FEV = molecular target: T7, FEV (Homo sapiens, UniProt Q99581 1-238)
T7 sequence: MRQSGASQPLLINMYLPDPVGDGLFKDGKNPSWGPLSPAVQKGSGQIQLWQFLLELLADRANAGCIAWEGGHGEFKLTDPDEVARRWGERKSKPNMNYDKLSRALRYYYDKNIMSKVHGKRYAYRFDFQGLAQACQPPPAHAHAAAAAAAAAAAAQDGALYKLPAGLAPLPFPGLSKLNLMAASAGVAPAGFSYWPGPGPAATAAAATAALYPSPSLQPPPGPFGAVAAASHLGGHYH
Summary of the method: as §1

ETV5 = ETV5 (Homo sapiens, UniProt P41161 1-510)
Summary of the method: as §1

SPIC = molecular target: T8, SPIC (Homo sapiens, UniProt Q8N5J4 1-248)
T8 sequence: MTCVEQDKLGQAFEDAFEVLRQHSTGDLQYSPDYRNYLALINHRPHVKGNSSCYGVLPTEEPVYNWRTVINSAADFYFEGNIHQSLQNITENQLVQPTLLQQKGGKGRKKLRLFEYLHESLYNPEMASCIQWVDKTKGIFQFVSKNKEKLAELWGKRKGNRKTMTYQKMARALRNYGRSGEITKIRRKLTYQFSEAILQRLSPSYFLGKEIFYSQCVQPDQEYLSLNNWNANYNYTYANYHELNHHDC
Summary of the method: as §1

ELF4 = ELF4 (Homo sapiens, UniProt Q99607 1-663)
Summary of the method: as §1

ELK4 = molecular target: T9, ELK4 (Homo sapiens, UniProt P28324-2 1-405)
T9 sequence: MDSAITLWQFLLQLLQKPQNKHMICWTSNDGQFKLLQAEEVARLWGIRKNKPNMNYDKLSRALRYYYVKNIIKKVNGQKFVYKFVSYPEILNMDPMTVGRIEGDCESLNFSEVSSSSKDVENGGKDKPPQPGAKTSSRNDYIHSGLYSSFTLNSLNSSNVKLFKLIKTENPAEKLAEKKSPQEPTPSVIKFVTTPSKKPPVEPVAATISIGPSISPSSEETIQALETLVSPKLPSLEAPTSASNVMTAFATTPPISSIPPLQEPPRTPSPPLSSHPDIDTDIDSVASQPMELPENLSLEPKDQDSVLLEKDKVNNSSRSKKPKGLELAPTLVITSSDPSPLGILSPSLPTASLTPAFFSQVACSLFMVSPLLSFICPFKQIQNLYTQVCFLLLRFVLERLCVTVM
Summary of the method: as §1

ETV2 = molecular target: T10, ETV2 (Homo sapiens, UniProt O00321 1-342)
T10 sequence: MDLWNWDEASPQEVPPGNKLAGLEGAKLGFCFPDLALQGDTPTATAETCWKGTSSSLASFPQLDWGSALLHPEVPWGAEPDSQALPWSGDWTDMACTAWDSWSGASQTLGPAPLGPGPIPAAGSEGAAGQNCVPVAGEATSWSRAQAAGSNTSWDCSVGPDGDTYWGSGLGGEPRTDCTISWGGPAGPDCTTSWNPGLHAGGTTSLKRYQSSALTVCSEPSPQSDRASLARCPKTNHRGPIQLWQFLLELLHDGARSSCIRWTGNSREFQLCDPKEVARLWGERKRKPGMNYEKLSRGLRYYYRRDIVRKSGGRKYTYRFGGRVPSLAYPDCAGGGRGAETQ
Summary of the method: as §1

ELF3 = molecular target: T11, ELF3 (Homo sapiens, UniProt P78545 1-371)
T11 sequence: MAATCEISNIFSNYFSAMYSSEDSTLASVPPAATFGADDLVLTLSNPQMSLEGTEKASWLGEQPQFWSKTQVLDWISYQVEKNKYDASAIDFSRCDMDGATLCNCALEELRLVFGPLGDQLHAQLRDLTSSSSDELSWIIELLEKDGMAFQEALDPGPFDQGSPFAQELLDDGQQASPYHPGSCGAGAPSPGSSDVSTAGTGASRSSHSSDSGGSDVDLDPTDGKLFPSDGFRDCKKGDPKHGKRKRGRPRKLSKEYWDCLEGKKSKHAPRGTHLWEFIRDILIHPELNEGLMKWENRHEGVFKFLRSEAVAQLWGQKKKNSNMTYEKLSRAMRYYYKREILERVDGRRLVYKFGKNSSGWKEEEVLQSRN
Summary of the method: as §1

ETV1 = ETV1 (Homo sapiens, UniProt P50549 1-477)
Summary of the method: as §1

Chain of ETV1 (P50549 whole entry): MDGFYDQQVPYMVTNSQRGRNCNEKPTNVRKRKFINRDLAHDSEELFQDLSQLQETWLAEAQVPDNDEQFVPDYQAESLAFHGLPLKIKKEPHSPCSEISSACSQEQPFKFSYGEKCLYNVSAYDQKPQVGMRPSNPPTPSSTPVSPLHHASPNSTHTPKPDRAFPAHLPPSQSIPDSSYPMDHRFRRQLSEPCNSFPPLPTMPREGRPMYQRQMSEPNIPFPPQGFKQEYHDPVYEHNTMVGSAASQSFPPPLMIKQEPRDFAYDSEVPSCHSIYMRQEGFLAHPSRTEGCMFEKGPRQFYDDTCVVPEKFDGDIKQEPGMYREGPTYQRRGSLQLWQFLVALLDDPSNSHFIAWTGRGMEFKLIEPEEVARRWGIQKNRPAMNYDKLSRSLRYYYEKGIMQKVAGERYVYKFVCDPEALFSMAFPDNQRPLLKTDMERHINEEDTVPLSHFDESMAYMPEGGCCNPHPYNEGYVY
Chain of ELF1 (P32519 whole entry): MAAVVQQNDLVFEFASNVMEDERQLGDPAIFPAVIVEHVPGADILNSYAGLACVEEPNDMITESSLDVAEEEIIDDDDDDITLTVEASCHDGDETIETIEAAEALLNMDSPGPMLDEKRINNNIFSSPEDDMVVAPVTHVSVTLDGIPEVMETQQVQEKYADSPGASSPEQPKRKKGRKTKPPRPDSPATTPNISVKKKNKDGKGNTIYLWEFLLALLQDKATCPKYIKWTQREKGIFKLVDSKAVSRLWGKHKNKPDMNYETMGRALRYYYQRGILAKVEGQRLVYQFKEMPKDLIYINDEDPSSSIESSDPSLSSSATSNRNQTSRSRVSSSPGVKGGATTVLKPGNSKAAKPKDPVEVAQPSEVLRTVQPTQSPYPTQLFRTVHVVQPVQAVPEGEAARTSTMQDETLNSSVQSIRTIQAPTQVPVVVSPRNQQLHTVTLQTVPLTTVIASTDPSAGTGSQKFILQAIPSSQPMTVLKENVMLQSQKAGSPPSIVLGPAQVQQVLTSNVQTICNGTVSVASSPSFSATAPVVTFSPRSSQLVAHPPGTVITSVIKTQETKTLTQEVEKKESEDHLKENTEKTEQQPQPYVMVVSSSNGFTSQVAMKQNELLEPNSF
Chain of SPIB (Q01892 whole entry): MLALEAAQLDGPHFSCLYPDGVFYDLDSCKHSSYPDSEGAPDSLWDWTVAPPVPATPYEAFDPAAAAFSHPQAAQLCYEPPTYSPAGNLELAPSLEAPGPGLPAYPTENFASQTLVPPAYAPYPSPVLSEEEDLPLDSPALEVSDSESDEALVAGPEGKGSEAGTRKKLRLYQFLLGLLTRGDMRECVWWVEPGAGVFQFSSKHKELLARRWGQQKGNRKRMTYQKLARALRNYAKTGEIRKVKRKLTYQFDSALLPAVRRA
Chain of ETV5 (P41161 whole entry): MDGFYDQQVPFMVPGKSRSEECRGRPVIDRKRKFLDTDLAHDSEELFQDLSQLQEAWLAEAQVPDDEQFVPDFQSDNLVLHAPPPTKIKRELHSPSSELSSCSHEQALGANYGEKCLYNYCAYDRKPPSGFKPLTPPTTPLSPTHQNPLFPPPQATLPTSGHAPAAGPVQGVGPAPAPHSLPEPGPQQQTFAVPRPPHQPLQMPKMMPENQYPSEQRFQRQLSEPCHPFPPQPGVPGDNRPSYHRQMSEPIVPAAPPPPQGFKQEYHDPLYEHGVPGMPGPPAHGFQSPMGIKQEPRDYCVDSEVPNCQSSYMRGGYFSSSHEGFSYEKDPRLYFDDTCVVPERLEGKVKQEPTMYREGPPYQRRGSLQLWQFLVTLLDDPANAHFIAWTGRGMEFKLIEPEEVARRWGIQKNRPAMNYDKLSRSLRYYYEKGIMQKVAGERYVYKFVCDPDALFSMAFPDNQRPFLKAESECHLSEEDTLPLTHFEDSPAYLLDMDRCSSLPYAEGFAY
Chain of ELF4 (Q99607 whole entry): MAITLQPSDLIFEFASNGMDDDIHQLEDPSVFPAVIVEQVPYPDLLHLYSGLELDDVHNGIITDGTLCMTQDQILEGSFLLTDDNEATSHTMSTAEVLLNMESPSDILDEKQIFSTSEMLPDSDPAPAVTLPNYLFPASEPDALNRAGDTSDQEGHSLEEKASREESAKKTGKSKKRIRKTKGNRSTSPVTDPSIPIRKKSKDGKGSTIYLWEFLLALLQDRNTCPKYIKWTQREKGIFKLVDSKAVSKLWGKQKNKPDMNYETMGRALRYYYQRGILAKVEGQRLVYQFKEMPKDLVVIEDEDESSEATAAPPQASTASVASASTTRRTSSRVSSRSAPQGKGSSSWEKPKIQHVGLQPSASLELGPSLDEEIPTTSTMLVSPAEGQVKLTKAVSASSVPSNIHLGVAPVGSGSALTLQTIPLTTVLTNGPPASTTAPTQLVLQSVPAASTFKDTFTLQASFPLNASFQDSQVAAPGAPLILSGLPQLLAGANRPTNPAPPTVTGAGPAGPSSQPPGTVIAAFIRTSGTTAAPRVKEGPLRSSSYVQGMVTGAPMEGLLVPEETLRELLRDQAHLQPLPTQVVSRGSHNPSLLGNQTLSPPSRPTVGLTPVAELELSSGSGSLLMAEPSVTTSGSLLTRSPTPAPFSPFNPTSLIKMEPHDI

Sequence	binding signal (FLI1)	binding signal (ELK1)	binding signal (GABPA)	binding signal (ERG)	binding signal (ELF1)	binding signal (EHF)	binding signal (SPI1)	binding signal (SPIB)	binding signal (ELK3)	binding signal (FEV)	binding signal (ETV5)	binding signal (SPIC)	binding signal (ELF4)	binding signal (ELK4)	binding signal (ETV2)	binding signal (ELF3)	binding signal (ETV1)
CGGCAT	1.07 fold enrichment (6-mer frequency, TF over GST control)	1.13 fold enrichment (6-mer frequency, TF over GST control)	1.07 fold enrichment (6-mer frequency, TF over GST control)	1.11 fold enrichment (6-mer frequency, TF over GST control)	1.08 fold enrichment (6-mer frequency, TF over GST control)	1.09 fold enrichment (6-mer frequency, TF over GST control)	1.13 fold enrichment (6-mer frequency, TF over GST control)	1.19 fold enrichment (6-mer frequency, TF over GST control)	1.09 fold enrichment (6-mer frequency, TF over GST control)	1.09 fold enrichment (6-mer frequency, TF over GST control)	1.13 fold enrichment (6-mer frequency, TF over GST control)	1.18 fold enrichment (6-mer frequency, TF over GST control)	1.06 fold enrichment (6-mer frequency, TF over GST control)	1.1 fold enrichment (6-mer frequency, TF over GST control)	1.25 fold enrichment (6-mer frequency, TF over GST control)	1.02 fold enrichment (6-mer frequency, TF over GST control)	1.19 fold enrichment (6-mer frequency, TF over GST control)
CGTCCG	1.31 fold enrichment (6-mer frequency, TF over GST control)	1.27 fold enrichment (6-mer frequency, TF over GST control)	1.24 fold enrichment (6-mer frequency, TF over GST control)	1.27 fold enrichment (6-mer frequency, TF over GST control)	1.28 fold enrichment (6-mer frequency, TF over GST control)	1.36 fold enrichment (6-mer frequency, TF over GST control)	1.08 fold enrichment (6-mer frequency, TF over GST control)	1.41 fold enrichment (6-mer frequency, TF over GST control)	1.36 fold enrichment (6-mer frequency, TF over GST control)	1.48 fold enrichment (6-mer frequency, TF over GST control)	1.23 fold enrichment (6-mer frequency, TF over GST control)	1.37 fold enrichment (6-mer frequency, TF over GST control)	1.26 fold enrichment (6-mer frequency, TF over GST control)	1.17 fold enrichment (6-mer frequency, TF over GST control)	1.16 fold enrichment (6-mer frequency, TF over GST control)	1.26 fold enrichment (6-mer frequency, TF over GST control)	1.38 fold enrichment (6-mer frequency, TF over GST control)
CCCTGC	1.11 fold enrichment (6-mer frequency, TF over GST control)	1.22 fold enrichment (6-mer frequency, TF over GST control)	1.12 fold enrichment (6-mer frequency, TF over GST control)	1.21 fold enrichment (6-mer frequency, TF over GST control)	1.26 fold enrichment (6-mer frequency, TF over GST control)	1.17 fold enrichment (6-mer frequency, TF over GST control)	1.2 fold enrichment (6-mer frequency, TF over GST control)	1.16 fold enrichment (6-mer frequency, TF over GST control)	1.18 fold enrichment (6-mer frequency, TF over GST control)	1.14 fold enrichment (6-mer frequency, TF over GST control)	1.18 fold enrichment (6-mer frequency, TF over GST control)	1.25 fold enrichment (6-mer frequency, TF over GST control)	1.38 fold enrichment (6-mer frequency, TF over GST control)	1.21 fold enrichment (6-mer frequency, TF over GST control)	1.05 fold enrichment (6-mer frequency, TF over GST control)	1.12 fold enrichment (6-mer frequency, TF over GST control)	1.22 fold enrichment (6-mer frequency, TF over GST control)
